# Assay outcomes deposited in PubChem by National Center for Advancing Translational Sciences (NCATS).
# VDR inh: vitamin D3 receptor (human) inhibition; P11473; VDR-SRC2-3 peptide fluorescence polarization, 2 h; Potency, µM, actives largely listed as inhibitors; 0.93% of 400,000 active
#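 After 23 nl compound addition and a short centrifugation, plates sat for 2 hours at ambient temperature; polarization of fluorescence then indicated loss of VDR binding to peptide SRC2-3.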
# Tau ThT inhib: tau fibrillization inhibition (ThT binding) | P10636 | recombinant tau K18 P301L, heparin-induced fibrillization, ThT fluorescence | Potency, µM (doses to about 57.4 µM), actives largely listed as inhibitors | 2.1% of 270,000 active | AID 1460; note: nearly all actives have a fitted effect of over 55% in size
# Target sequence (P10636 561-689 P618L limits assumed): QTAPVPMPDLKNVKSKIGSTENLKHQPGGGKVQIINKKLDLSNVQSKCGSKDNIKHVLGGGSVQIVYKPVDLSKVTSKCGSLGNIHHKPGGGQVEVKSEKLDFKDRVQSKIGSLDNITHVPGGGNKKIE
#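 Heparin-induced fibrillization of the P301L-mutant K18 repeat-domain fragment of human tau was followed by ThT binding in quantitative high-throughput format.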
# Tau FP inhib: tau fibrillization inhibition (FP). 0.39% of 280,000 active. AID 1468. Potency, µM (series often up to 57.7 µM), hits mostly inhibitors. K18 P301L tau heparin fibrillization, Alexa594 FP, 6 h; note: nearly all actives have a fitted effect of over 55% in size
#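 Heparin (20 uM) drove fibril formation of recombinant tau K18 P301L, 15 uM unlabeled with 0.24 uM Alexa 594 label, for 6 hr at 37 C in 100 mM sodium acetate pH 7. Fluorescence polarization (555/632 nm) read 1 hr after 30 uM ThT.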
# Sfp PPTase inh: Sfp phosphopantetheinyl transferase inhibition | Biochemical Sfp PPTase activity, qHTS | AID 1490 | 3.5% of 310,000 active | Q9F4F7 | Potency, µM, usual class: inhibitors;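 note: the enzyme is Sfp with the accession as filed and its product quenches rhodamine fluorescence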
#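 Sfp 15 nM + cpd, 15 min RT; start w/ rhodamine-CoA 5 uM, BHQ-2-YbbR 12.5 uM (final); 50 mM Hepes pH 7.6, 10 mM MgCl2, 0.01% NP-40, 0.01% BSA; read 525/598 nm at 0 and 30 min.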
# Tau fluor cs: counter-screen for tau fibril formation inhibitors; Potency, µM (top dose mostly 57.7 µM); AID 1463; tau K18 P301L Alexa594 fluorescence, heparin fibrillization; 0.93% of 280,000 active; note: nearly all actives have a fitted effect of over 55% in size
#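 Human tau K18 P301L (15 uM unlabeled, 0.24 uM Alexa 594-labeled) in 100 mM sodium acetate pH 7 with 20 uM heparin, 6 hr at 37 C. ThT 30 uM added, 1 hr ambient; Alexa 594 FP and total fluorescence read at 555/632 nm.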
# PLK1 PBD block: blocks phosphopeptide binding to human PLK1 polo-box domain | Plk1 PBD binding of FITC phosphopeptide, fluorescence polarization | P53350 | 2.8% of 360,000 active | Potency, µM, most hits filed as inhibitors; note: series mostly up to about 57 µM; nearly all actives have a fitted effect of over 65% in size
# Target sequence (P53350 whole entry, looked up, the tested form may be a part): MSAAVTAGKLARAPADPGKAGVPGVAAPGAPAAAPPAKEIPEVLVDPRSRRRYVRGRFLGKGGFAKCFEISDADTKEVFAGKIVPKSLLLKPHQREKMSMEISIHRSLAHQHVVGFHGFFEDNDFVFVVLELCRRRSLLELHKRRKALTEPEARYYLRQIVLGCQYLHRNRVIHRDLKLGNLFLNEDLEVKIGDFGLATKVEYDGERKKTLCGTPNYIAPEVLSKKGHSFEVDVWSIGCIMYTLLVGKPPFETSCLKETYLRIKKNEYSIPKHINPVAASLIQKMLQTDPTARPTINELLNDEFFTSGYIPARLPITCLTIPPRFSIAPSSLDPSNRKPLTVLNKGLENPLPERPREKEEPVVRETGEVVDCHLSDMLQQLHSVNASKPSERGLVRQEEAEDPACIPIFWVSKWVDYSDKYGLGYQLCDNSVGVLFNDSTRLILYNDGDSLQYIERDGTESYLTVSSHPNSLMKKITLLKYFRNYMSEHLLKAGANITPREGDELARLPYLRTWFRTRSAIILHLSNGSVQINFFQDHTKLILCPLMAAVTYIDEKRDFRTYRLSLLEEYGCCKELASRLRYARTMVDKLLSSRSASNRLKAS
# TbPYK confirm: confirmation of Trypanosoma brucei pyruvate kinase inhibitors. shares compounds with PLK1 PBD block. recombinant TbPYK, Kinase-Glo ATP luminescence. Potency, µM (series often up to 76.9 µM), most hits filed as inhibitors. 67% of 890 active. AID 720569; note: nearly all actives have a fitted effect of over 70% in size
# TbPYK ADP-Glo: inhibits T. brucei pyruvate kinase in orthogonal ADP-Glo assay | 62% of 890 active | AID 720584 | shares compounds with PLK1 PBD block | Potency, µM (highest dose often 76.9 µM), usual class: inhibitors | recombinant TbPYK, ADP-Glo luminescence, 60 min; note: nearly all actives have a fitted effect of over 75% in size
# Hits are given with their value; 0 = inactive; ? = inconclusive; - = no result given; [ ] = dose if it differs, or a comment. The list is not random: actives were taken first. Their share in the collection is about 6%. Calls come from the whole dose curve; as a rule, active = well fitted curve in the direction sought with a large enough effect; inconclusive = small, poorly fitted or top-dose-only effect, or another doubt; inactive = no such curve, though single readings can be large; an effect the other way counts as inactive or inconclusive.
SMILES,VDR inh,Tau ThT inhib,Tau FP inhib,Sfp PPTase inh,Tau fluor cs,PLK1 PBD block,TbPYK confirm,TbPYK ADP-Glo
c1ccc(Cc2nn3c(C4COc5ccccc5O4)nnc3s2)cc1 (stereo not given),0,?,0,14µM,0,21µM,?,?
CC(C)c1cc2c(c(O)c1O)[C@@]13CCCC(C)(C)C1CC2OC3=O (stereo not given in full),?,-,-,4µM,-,6.7µM,1.8µM,3.5µM
COc1ccc(N2CSC3=C(C#N)C(c4cccc(OC)c4OC)CC(=O)N3C2)cc1 (stereo not given),20µM,18µM,?,3.5µM,0,7.5µM,1.6µM,1.4µM
CCOC1=CC2=C(C(=O)C(Cl)=CC2=O)[C@@H]2CN(S(=O)(=O)c3ccc(C)cc3)[C@@H](c3ccccc3)[C@H]12,-,-,-,-,-,6.7µM,1.4µM,2µM
CC(C)(C)c1ccc(CC(=O)N2CCC2(C)C(=O)NCCC#N)cc1 (stereo not given),-,-,-,-,-,0,-,-
COC(=O)COc1ccc(C2Nc3c(Cl)ccc(C(=O)O)c3C3C=CCC32)cc1 (stereo not given),?,?,0,10µM,0,21µM,?,?
Cc1ccc(C(=O)c2sc(Nc3ccccc3F)c(S(=O)(=O)c3ccccc3)c2N)c(C)c1,0,0,0,-,0,-,-,-
CCOC(=O)C1=C(C)OC(N)=C(C#N)C1c1cccs1 (stereo not given),0,0,?,0,0,0,-,-
Cc1ccc(CCNC(=O)CN2CCN(Cc3ccc(Cl)cc3)C2=O)cc1,0,0,0,-,0,-,-,-
O=C(c1ccc2ncsc2c1)N1CCN(c2ccc(O)cc2)CC1,0,0,0,0,0,0,11µM,?
COc1ccccc1-c1ccc2c(c1)C(C)(Cc1cccc(C#N)c1)C(=O)N2 (stereo not given),-,-,-,-,-,0,-,-
CCN(CC)Cc1cc(O)c(CN(CC)CC)cc1O,0,11µM,?,10µM,?,4.2µM,0,10µM
CCn1c(=O)n(CC2CCC(C(=O)NC(C)C)CC2)c(=O)c2sccc21 (stereo not given),0,0,0,-,0,-,-,-
Cc1ccc(C2=NN(CC(=O)NC(C)c3ccccc3)C(=O)CC2)cc1 (stereo not given),0,0,0,-,0,-,-,-
CCOC(=O)C(C)(C)N(Cc1ccccc1C)S(=O)(=O)c1ccc(Cl)c([N+](=O)[O-])c1,0,?,0,0,?,0,0,0
C=CCN1C(=O)/C(=c2\sc3nc(=O)c(Cc4ccccc4Cl)nn3c2=O)c2ccccc21,35µM,?,?,11µM,0,12µM,35µM,40µM
O=C(Nc1ccccc1)c1ccc2nc(-c3ccco3)c(-c3ccco3)nc2c1,?,?,?,20µM,?,27µM,?,?
CCSc1ccc(/C(N)=N/OC(=O)c2cccs2)cn1,0,-,-,0,-,0,-,-
CNC(=O)C[C@@H]1C(=O)N(c2ccc(OC)cc2)CC1(C)C,-,-,-,-,-,0,-,-
O=C1CNC(=O)/C(=C\c2ccccc2)N1,0,-,-,0,-,0,-,-
O=C(O)CC1COc2ccccc2N1S(=O)(=O)c1ccc(Br)cc1 (stereo not given),0,-,-,0,-,0,-,-
CCN(CC)C(=O)Cn1c(SCC(=O)Nc2ccc(C)c(C)c2)nc2ccccc21,0,0,0,-,0,-,-,-
CC(=O)NS(=O)(=O)c1ccc(NC(=O)/C=C/c2ccc(C)o2)cc1,0,?,?,5µM,0,21µM,5µM,7.9µM
O=C1NC(c2cccs2)Nc2sc3c(c21)CCCC3 (stereo not given),0,2.5µM,?,45µM,?,?,0,0
CC1(C)Cc2c(c(N3CCOCC3)nc3sc(C(=O)Nc4cccc(Cl)c4)c(N)c23)CO1,0,-,-,45µM,-,?,1.1µM,3.5µM
SMILES,VDR inh,Tau ThT inhib,Tau FP inhib,Sfp PPTase inh,Tau fluor cs,PLK1 PBD block,TbPYK confirm,TbPYK ADP-Glo
Cc1nn2c3c(cnc2c1-c1ccccc1)C(=O)CC(c1ccccc1)C3 (stereo not given),0,0,0,0,0,0,-,-
Cc1ccccc1C(=O)N1CCN(c2ccc([N+](=O)[O-])c(NCc3cccnc3)c2)CC1,0,?,0,0,0,0,-,-
CCSc1ncc(Cl)c(C(=O)Nc2ccc(S(=O)(=O)N(C)c3ccccc3)cc2)n1,0,0,0,-,?,-,-,-
CC1(C)CCC[C@@](C)([C@H]2CC[C@]3(C)[C@@H]2[C@H](O)CC2[C@@]4(C)CC[C@H](O)C(C)(C)[C@@H]4[C@@H](O)C[C@]23C)O1 (stereo not given in full),0,-,-,0,-,-,-,-
NS(=O)(=O)c1ccc(N=Nc2c[nH]c(=O)c(O)c2)cc1,?,2.5µM,?,45µM,?,?,?,0
COc1cc(C2N3CC4(C)CN2CC(C)(C3)C4)ccc1O (stereo not given),0,0,0,0,0,0,-,-
Cn1c2ccccc2c2ccc3c(c21)C(=O)C=CC3=O,25µM,-,-,-,-,12µM,0,0
O=C(NCCCO)c1ccc2nc(-c3ccco3)c(-c3ccco3)nc2c1,79µM,5µM,8.9µM,10µM,4.5µM[quencher],30µM,22µM,35µM
COc1cccc(NC(=O)C(=O)NCCC2CCCCN2S(=O)(=O)c2cccs2)c1 (stereo not given),0,-,-,-,-,0,-,-
COc1cccc(NC(=O)CCC2CCN(C(=O)c3cncs3)CC2)c1,?,-,-,0,-,0,20µM,?
CCOc1ccc2nc(NC(=O)c3ccccn3)sc2c1,0,?,0,0,0,0,-,-
Cc1cc(O)c(C(=O)c2cnc3c(c2)COc2ccccc2-3)cc1Cl,0,0,0,-,?,-,-,-
CC(C)CC1CC(=O)OC1(C)C(=O)CSc1nc2ccccc2s1 (stereo not given),0,?,0,0,0,19µM,?,?
O=C(O)Cc1ccc2sc(-c3ccccc3)nc2c1,0,0,0,0,0,0,32µM,0
O=c1c2sccc2[nH]c(=S)n1Cc1ccccc1,0,0,0,0,0,0,14µM,7.1µM
O=P(c1ccccc1)(c1ccccc1)c1ccccc1C(Br)Br,-,-,-,-,-,0,22µM,32µM
CCc1ccc(NC(=O)CSc2nc3c(c(=O)[nH]2)CN(Cc2ccc(C)cc2)CC3)cc1,0,0,0,-,0,-,-,-
Cc1ccc(/C=C/C(=O)NCc2ccc3c(c2)OCO3)o1,0,0,0,0,0,?,11µM,14µM
Cc1cc(N2CCOCC2)ccc1/C=C1/SC(=O)NC1=O,0,10µM,0,0,0,0,?,40µM
O=C1OC(c2ccc3ccccc3c2O)(c2ccc3ccccc3c2O)c2ccccc21,?,-,-,-,-,4.7µM,13µM,13µM
Cc1ccc(S(=O)(=O)Nc2ccc(NC(=O)/C=C/C(=O)O)cc2)cc1,0,0,0,0,0,0,-,-
O=C1C(=Cc2ccccc2O)SC(=S)N1CCCN1CCOCC1,-,-,-,-,-,2.7µM,4µM,3.2µM
